In PubChem BioAssay AID1053205 (Broad Institute, 2014):
Entries with a potency or affinity are not part of this list. Records with an inconclusive call do not appear. Active and inactive are the calls of the source.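 How the source made its calls: active means compounds lowering the FRET ratio whose fitted half-maximal concentration is at most twice their top tested dose; inconclusive means flat partial drop between 30 and 70 percent, or bad fit; inactive means the rest.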

Each compound was assayed against Voltage-dependent L-type calcium channel subunit alpha-1D (Homo sapiens) (UniProt Q01668) (assay: disruptors of CaV1.3 IQ/ICDI domain association – cell-based, HEK293, YFP-IQ/CFP-ICDI FRET, cherry-picks, dose response (AID 1053205;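 further: 0% = median of neutral control wells and -100% = median of positive control wells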)). Details: HEK293 YFP-IQ/CFP-ICDI FRET ratio, 10 min; series mostly up to 35 µM; FRET change, negative = inhibition: at the top concentration.
Voltage-dependent L-type calcium channel subunit alpha-1D (Homo sapiens), sequence (Q01668 whole entry, looked up, the tested form may be a part): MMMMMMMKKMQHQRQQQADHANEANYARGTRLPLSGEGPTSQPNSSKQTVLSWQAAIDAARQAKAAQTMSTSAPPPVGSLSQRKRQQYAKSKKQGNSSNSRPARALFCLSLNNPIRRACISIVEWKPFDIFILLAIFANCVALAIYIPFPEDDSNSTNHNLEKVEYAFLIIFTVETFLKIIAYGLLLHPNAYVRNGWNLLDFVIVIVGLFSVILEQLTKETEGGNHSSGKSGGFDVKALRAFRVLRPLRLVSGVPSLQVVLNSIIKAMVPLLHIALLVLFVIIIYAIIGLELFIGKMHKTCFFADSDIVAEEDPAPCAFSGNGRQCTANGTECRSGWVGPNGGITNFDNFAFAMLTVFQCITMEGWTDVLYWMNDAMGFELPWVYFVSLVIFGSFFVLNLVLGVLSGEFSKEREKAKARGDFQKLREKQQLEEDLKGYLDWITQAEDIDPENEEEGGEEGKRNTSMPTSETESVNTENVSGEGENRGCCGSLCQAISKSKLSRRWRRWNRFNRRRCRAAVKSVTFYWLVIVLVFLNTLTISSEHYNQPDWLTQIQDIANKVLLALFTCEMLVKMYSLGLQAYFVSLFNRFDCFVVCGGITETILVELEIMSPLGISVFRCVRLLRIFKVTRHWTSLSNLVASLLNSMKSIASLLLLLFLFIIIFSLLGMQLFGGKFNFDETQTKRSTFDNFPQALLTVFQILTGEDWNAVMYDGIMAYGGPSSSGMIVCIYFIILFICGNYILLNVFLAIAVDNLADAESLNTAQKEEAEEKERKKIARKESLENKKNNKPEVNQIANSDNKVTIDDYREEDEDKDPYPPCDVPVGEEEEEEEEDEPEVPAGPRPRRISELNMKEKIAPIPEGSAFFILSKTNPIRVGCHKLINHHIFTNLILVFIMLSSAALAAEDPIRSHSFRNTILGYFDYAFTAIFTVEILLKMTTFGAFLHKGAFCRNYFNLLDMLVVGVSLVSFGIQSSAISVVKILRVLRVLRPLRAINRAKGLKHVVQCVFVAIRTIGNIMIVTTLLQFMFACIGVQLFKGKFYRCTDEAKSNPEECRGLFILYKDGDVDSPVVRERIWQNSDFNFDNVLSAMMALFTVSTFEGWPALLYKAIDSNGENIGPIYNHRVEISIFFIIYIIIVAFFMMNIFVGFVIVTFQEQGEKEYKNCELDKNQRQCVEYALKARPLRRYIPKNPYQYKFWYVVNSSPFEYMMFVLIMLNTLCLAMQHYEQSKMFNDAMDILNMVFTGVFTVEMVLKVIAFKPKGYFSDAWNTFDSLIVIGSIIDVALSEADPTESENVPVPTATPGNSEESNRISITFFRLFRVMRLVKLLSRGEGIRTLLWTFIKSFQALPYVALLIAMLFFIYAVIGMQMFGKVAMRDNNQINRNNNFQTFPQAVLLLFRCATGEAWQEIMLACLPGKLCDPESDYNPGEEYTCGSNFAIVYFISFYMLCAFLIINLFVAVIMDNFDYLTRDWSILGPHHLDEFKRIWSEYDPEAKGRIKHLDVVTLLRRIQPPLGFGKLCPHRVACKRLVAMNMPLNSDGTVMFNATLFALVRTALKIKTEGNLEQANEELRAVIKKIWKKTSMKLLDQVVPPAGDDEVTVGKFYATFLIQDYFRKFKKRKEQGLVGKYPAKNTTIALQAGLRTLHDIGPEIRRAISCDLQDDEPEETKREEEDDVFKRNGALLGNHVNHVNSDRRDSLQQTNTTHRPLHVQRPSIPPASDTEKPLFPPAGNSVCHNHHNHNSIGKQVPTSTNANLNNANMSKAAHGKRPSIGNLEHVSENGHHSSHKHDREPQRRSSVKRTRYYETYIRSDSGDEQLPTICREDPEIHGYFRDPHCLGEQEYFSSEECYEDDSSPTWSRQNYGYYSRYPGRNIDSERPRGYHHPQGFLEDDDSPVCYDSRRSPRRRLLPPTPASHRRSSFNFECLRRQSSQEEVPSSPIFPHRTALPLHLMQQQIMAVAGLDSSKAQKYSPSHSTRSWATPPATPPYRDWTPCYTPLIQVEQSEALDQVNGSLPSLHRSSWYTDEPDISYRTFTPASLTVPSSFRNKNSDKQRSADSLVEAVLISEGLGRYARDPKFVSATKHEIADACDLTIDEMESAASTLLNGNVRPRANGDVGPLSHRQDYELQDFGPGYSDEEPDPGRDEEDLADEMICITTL

SMILES	FRET change, negative = inhibition
Cc1ccc(-n2nnnc2CNC(=O)C(=O)c2c[nH]c3ccccc23)cc1C	-22.5% (inactive)
Cn1cc(C(c2ccccc2OCC(=O)O)c2cn(C)c3ccccc23)c2ccccc21	12.7% (inactive)
O=C1CCc2cc(S(=O)(=O)NC(Cc3ccccc3)C(=O)NCCC3=CCCCC3)ccc2N1 (configuration not stated)	-3.37% (inactive)
Cc1cccc2sc(NNC(=O)c3ccc(S(=O)(=O)N4CCCC(C)C4)cc3)nc12 (configuration not stated)	-1.05% (inactive)
COc1ccc(S(=O)(=O)N2CCCC2CNC(=O)C(=O)NC2CCCC2)cc1 (configuration not stated)	6.72% (inactive)
O=C(O)c1cccc(NC(=O)c2cn(-c3ccccc3)nc2-c2cccc(Br)c2)c1	-4.92% (inactive)
C=CCN1C(=S)CC(c2ccccc2)=Nc2ccccc21	-11.7% (inactive)
CCCn1c(=N)c(S(=O)(=O)c2ccccc2)cc2c(=O)n3ccccc3nc21	457% (inactive)
CC1CCCCC1NC(=O)CN1C(=O)c2cccc(N)c2C1=O (configuration not stated)	321% (inactive)
COc1ccc(C(=O)Oc2cc(N)n(S(=O)(=O)c3ccccc3)n2)cc1	0.324% (inactive)
CC(C)C(=O)Nc1sc2c(c1C(N)=O)CCN(Cc1ccccc1)C2	96.8% (inactive)
CC(C)(C)[C@H]1CCC(=O)N([C@H](CSc2ccccc2)Cc2ccccc2)CC1	-35.3% (inactive)
Cc1cc2c(C)cc(=O)oc2c2c1NCCC2	451% (inactive)
Cc1ccc(S(=O)(=O)CCC(=O)OCC(=O)Nc2cccc(S(=O)(=O)N3CCCCC3)c2)cc1	32.2% (inactive)
Nc1ccc2nc(-c3ccccc3)cnc2c1	451% (inactive)
CCCOc1ccccc1/C=C1\SC(N)=NC1=O	78.1% (inactive)
Nc1ccc(C#Cc2ccc3c(=O)c4ccccc4oc3c2)cc1	412% (inactive)
CCOc1ccc(C2C(C#N)=C(N)Oc3cc(O)ccc32)cc1OCC (configuration not stated)	102% (inactive)
Cc1ccc2nc3c(cc(C(=O)NCc4ccccc4)c(=N)n3CCCn3ccnc3)c(=O)n2c1	404% (inactive)

SMILES	FRET change, negative = inhibition
O=C(CCc1c[nH]c2ccccc12)OCC(=O)c1ccccc1	-6.7% (inactive)
CCOC(=O)c1cc2c(=O)n3cccc(C)c3nc2n(CC(C)C)c1=NC(=O)c1ccco1	159% [at 8 µM] (inactive)
N#CC1=C(N)Oc2cc(N)ccc2C1c1ccc(F)cc1F (configuration not stated)	51.9% (inactive)
COCCNC(=O)c1cc2c(=O)n3cccc(C)c3nc2n(Cc2ccncc2)c1=N	405% (inactive)
CCOC1=NN(c2ncc(C(F)(F)F)cc2Cl)C(=O)C1	19% (inactive)
CN1CCN(c2nc3ccccn3c(=O)c2/C=C(\C#N)S(=O)(=O)c2ccccc2)CC1	37.4% (inactive)
Clc1cccc(CN2CCN(Cc3nc(CCc4ccccc4)no3)CC2)c1	-34.4% (inactive)
Cc1noc(C)c1-c1ccc(C(=O)NCCc2ccccc2)c2occc12	16.9% (inactive)
CCN1/C(=C/c2sc(-c3ccccc3C)c[n+]2C)Sc2ccccc21	148% [at 8 µM] (inactive)
COc1cc(/C=C(\C#N)C(=O)NC(C)C)cc(Cl)c1O	-16.2% (inactive)
CCCN1CCN(C(=O)c2ccc(CS(=O)c3ccc(Br)cc3)o2)CC1 (configuration not stated)	19.1% (inactive)
CC(=O)c1cc2c(ccc3ccccc32)oc1=O	84.2% (inactive)
O=C(Cn1ccc([N+](=O)[O-])n1)N1CCCCCC1	3.68% (inactive)
COc1cc(C2C3=C(CC(C)(C)CC3=O)N(C)C3=C2C(=O)CC(C)(C)C3)cc(Br)c1O	-4.72% (inactive)
COc1ccc(-[n+]2c(C)cc(/C=C3\Sc4ccccc4N3C)cc2C)cc1	182% (inactive)
CCCCCCSc1cc(-c2nc3cc(C)ccn3c2NCCCC)ccc1OC	43.7% (inactive)
COc1ccc(Cn2nnnc2C(CC(C)C)N2CCC(C(N)=O)CC2)cc1 (configuration not stated)	-0.453% (inactive)
NC(=O)c1c(NC(=O)Cc2ccccc2)sc2c1CCN(Cc1ccccc1)C2	204% (inactive)
